From PubChem BioAssay
Shiga toxin inh: blocks Shiga toxin action in Vero cells. Vero cells, Shiga toxin protein synthesis inhibition reporter. inhibition, % at 38.7 µM. actives 9.2% (n = 290,000); in the data active means inhibition mostly above about 28%, no sharp cut-off; inactive means mostly below about 43%
NS1 function inh: influenza NS1 inhibition; Potency, µM (highest dose often 46.1 µM); actives 0.4% (n = 270,000); AID 2326; calls by dose curve; further: actives are rising curves; nearly all actives have a fitted effect of over 50% in size
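Recovery from NS1-induced slow growth read by OD600 in budding yeast switched to galactose assay medium (pH 6.0, -URA) at 1:100 dilution. Compound 23 nl per well; the matching strain lacking NS1 serves as control.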
Pf growth 96h: inhibits malaria parasite growth, 96 h. P. falciparum luciferase reporter growth, 96 h. Potency, µM (doses to about 28.7 µM), actives largely listed as inhibitors. actives 6.9% (n = 320,000). AID 504834
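Two parasite generations (96 h, 37 C, 5% CO2) of compound exposure in infected erythrocytes (0.05% parasitemia, 2% hematocrit). Luciferase-reporter P. falciparum; decreased luminescence indicates inhibited growth, aimed at apicoplast-acting delayed death.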
Cycloheximide cs: counter-screen hit for Shiga toxin inhibitors, cycloheximide; cell reporter, cycloheximide protein synthesis inhibition counterscreen; max response, %; actives 12% (n = 300,000); AID 2314; in the data active means max response mostly above about 13%, no sharp cut-off; inactive means mostly below about 14%; further: read at 38.3 µM for the half of the compounds with a filed dose
Pf growth 48h: P. falciparum growth inhibition at 48 hours (one generation). Potency, µM (highest dose often 28.7 µM), most hits filed as inhibitors. actives 5.9% (n = 310,000). P. falciparum luciferase growth in erythrocytes, 48 h
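Luciferase-expressing P. falciparum in infected erythrocytes (2% hematocrit, 0.1% parasitemia final) in RPMI 1640/0.5% Albumax were exposed to compound for 48 hours at 37 C, 5% CO2; growth read as luminescence.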
Large screens that a line does not name were inactive; ! = repeats disagree. Only some compounds are listed: those with a hit (about 21% of all), similar ones and a draw of the others. Unless noted, the call rests on the fitted dose curve; in most records, active means well fitted inhibition curve with a large enough effect; inconclusive means small, poorly fitted or top-dose-only effect, or another doubt; inactive means no such curve, though single readings can be large or run the other way.

CCCn1c(-c2ccc[nH]c2=O)nc2ccccc21	Pf growth 96h inconclusive
CCN(CC)S(=O)(=O)c1ccc(N2CCOCC2)c(NC(=O)c2c3c(nc4ccccc24)CCC3)c1	Pf growth 96h 4.65µM, Pf growth 48h 7.38µM
CC(C)n1cnc2c(Nc3ccc(F)c(Cl)c3)nc(NCCO)nc21	Pf growth 96h inconclusive
O=C(c1ccc(S(=O)(=O)c2ccc(Cl)cc2)cc1)N1CCOCC1	Pf growth 96h inconclusive
Cc1ccc(NC(=O)c2cc3ccccc3cc2O)cc1	Shiga toxin inh 79, Pf growth 96h inconclusive, Cycloheximide cs 40, Pf growth 48h inconclusive
CCOc1ccc(NC(=O)c2cccc(NC3=NC4CS(=O)(=O)CC4S3)c2)cc1 (centres undefined)	Pf growth 96h 8.3µM
CC(C)CC(COCc1ccc(F)cc1)N1CCN(C(=O)c2cccc(C(F)(F)F)c2)CCC1=O (centres undefined)	Pf growth 96h 13.1µM, Pf growth 48h inconclusive
C/C(N)=C(/C#N)C(=O)COC(=O)c1ccccc1C(=O)c1ccc(C)cc1	none (no result: NS1 function inh)
O=C(COc1ccc(Br)cc1Cl)NC(=O)Nc1ccc2c(c1)OCCO2	Shiga toxin inh 63, Cycloheximide cs 36 (no result: NS1 function inh)
CC(C)(C)C(=O)N1CCN(c2ccc([N+](=O)[O-])c(-n3nc(-c4ccccc4)c4ccccc4c3=O)c2)CC1	NS1 function inh inconclusive, Pf growth 96h 9.3µM, Pf growth 48h 5.2µM
O=C1CC(c2ccccc2)CC2=C1C=Nc1ccccc1N2 (centres undefined)	Pf growth 96h inconclusive, Pf growth 48h inconclusive
Cc1cc(C)n(C(=O)CNC(=O)CCc2ccccc2)n1	none
O=C(N/N=C/c1ccccc1O)c1ccncc1	Pf growth 96h 12µM, Pf growth 48h 9.3µM (no result: Shiga toxin inh, NS1 function inh, Cycloheximide cs)
CCCC[C@@H]1C[C@H]1[C@@H](NC(=O)c1cccs1)c1ccc(Cl)cc1	Pf growth 96h 9.28µM, Pf growth 48h inconclusive
CC(C)Oc1ccc(C2C(C(=O)c3ccco3)=C(O)C(=O)N2Cc2cccnc2)cc1 (centres undefined)	Shiga toxin inh 44.8, Cycloheximide cs 34.6 (no result: Pf growth 96h)
CC(C)Oc1ccc(CCNC(=O)C2CCC(=O)N(Cc3cccc(F)c3)C2)cc1 (centres undefined)	Pf growth 96h inconclusive, Cycloheximide cs 55
N/C(=N\NC(=O)c1ccc(Cl)cc1)c1cnccn1	Shiga toxin inh 47.8, Pf growth 96h inconclusive, Cycloheximide cs 32.7, Pf growth 48h inconclusive
COc1ccc(C)cc1NC(=O)c1nnn(Cc2cc(C)ccc2C)c1N	Pf growth 96h 5.2µM (no result: Pf growth 48h)
CCCCC(=O)Nc1ccc(F)c(Cl)c1	Cycloheximide cs 16.1
O=C(c1ccc2c(c1)N(Cc1cccc(Cl)c1)C(=O)c1ccccc1S2(=O)=O)N1CCN(c2ccccn2)CC1	Pf growth 48h inconclusive (no result: NS1 function inh)
COc1ccc(C(O)c2ncc(C(F)(F)F)cc2Cl)cc1 (centres undefined)	none
COc1ccccc1C(=O)OCC(=O)Nc1ccc(OC(F)F)cc1	Shiga toxin inh 92.5, Cycloheximide cs 21.3 (no result: Pf growth 96h)
CNC(=O)/C(C#N)=C/c1ccc(OCCOc2ccccc2)cc1	Cycloheximide cs 11
O=C(O)[C@@H]1[C@H](C(=O)O)[C@]2(Cl)C(Cl)=C(Cl)[C@@]1(Cl)C2(Cl)Cl	none (no result: Shiga toxin inh, Pf growth 96h, Cycloheximide cs, Pf growth 48h)
Cc1cc(C)cc(OCc2ccc(C(=O)O)o2)c1	Cycloheximide cs 9.3
CCOc1ccc(N2CC(C(=O)Nc3ccc(F)cc3F)CC2=O)cc1 (centres undefined)	Pf growth 96h 9.3µM
COCCn1nnnc1C(c1cccc(C#N)c1)N1CCCCCC1 (centres undefined)	Pf growth 48h inconclusive
Cc1ccc2cc(N)ccc2n1	none
CCC(C(=O)Nc1cc(Cl)c(OC)cc1OC)c1ccccc1 (centres undefined)	none
CC(=O)c1ccc([N+](=O)[O-])c(CS(=O)(=O)c2ccc(Cl)cc2)c1	none
COc1cccc(C2/C(=C(\O)c3ccc(OC)c(OC)c3)C(=O)C(=O)N2c2cc(C)on2)c1 (centres undefined)	Pf growth 96h 5.2µM
N[C@@H](CSc1nc2ccccn2c1[N+](=O)[O-])C(=O)O	none (no result: Shiga toxin inh, Pf growth 96h, Cycloheximide cs, Pf growth 48h)
COc1ccc(-c2csc(N(CC(C)C)C(=O)c3ccco3)n2)cc1	none (no result: Shiga toxin inh)
c1ccc(-n2nnc3cnccc32)cc1	Pf growth 96h inconclusive, Cycloheximide cs 23.6
Fc1ccc(C2=NOC(c3nnc(-c4ccccc4)o3)C2)cc1 (centres undefined)	none
O=C(NCCCc1nc2ccccc2[nH]1)c1ccc(F)cc1	Pf growth 96h 10.4µM (no result: NS1 function inh)
COc1ccccc1N1CCN(c2ccnc3cc(Cl)ccc23)CC1	Pf growth 96h 0.465µM, Pf growth 48h inconclusive
O/N=C/Cc1[nH]c2ccccc2c1-c1ccccc1	none
COc1ccccc1CN1CC(C(=O)NCCCc2ccc(F)cc2)CCC1=O (centres undefined)	Pf growth 96h inconclusive
O=C1c2ccccc2C(=O)N1Cc1cc(-c2ccccc2)no1	Shiga toxin inh 27, Cycloheximide cs 19
Clc1ccc(-n2nnnc2CN2CCOCC2)cc1	none
O=C(NNC(=O)C1CC1c1ccccc1)Nc1ccccc1 (centres undefined)	none
CCOC(=O)CNc1nc(Cl)nc(NC(C)(C)C)n1	Pf growth 96h 13µM (no result: NS1 function inh)
COC(=O)C1CCCCN1C(=O)c1cccc(OC2CCN(C(=O)C3CC3)CC2)c1 (centres undefined)	none
O=C(Nc1ccc(Cl)cn1)c1ccc2[nH]c(=O)c(=O)[nH]c2c1	Cycloheximide cs 11.9
O=C(NCc1ccccc1)C(=O)Nc1cccc(C(=O)O)c1	Shiga toxin inh 158, Cycloheximide cs 61
CC(=O)Nc1nc(-c2ccc3c(c2)CCN3S(C)(=O)=O)cs1	Shiga toxin inh 67, Cycloheximide cs 18
COC(=O)c1ccc(OS(=O)(=O)N(C)C)cc1	Shiga toxin inh 99, Cycloheximide cs 54 (no result: NS1 function inh)
CCCCn1c(N)c(N(CCOC)C(=O)c2oc3ccc(OCC)cc3c2C)c(=O)[nH]c1=O	Pf growth 96h inconclusive (no result: Shiga toxin inh, NS1 function inh, Cycloheximide cs)
Cc1ccc(NC(=O)c2cc(-n3cnnc3)ccc2Cl)cc1	none
CC(=O)c1ccc(NC(=O)CCCN2C(=O)C(c3ccccc3)Oc3cccnc32)cc1 (centres undefined)	Pf growth 96h inconclusive, Pf growth 48h inconclusive
CCN(CC)c1ccc(NC2CC(=O)N(CCc3ccc(OC)cc3)C2=O)cc1 (centres undefined)	Pf growth 96h 1.9µM, Pf growth 48h 4.7µM
N#Cc1cccc(C(=O)Nc2cccc(S(=O)(=O)N3CCCC3)c2)c1	Pf growth 48h inconclusive
C=CCCC(=O)Nc1nc(C)c(-c2csc(Nc3cc(Cl)ccc3OC)n2)s1	Pf growth 96h inconclusive, Pf growth 48h inconclusive
Cc1nn2c(NCCOCCO)c3c(nc2c1-c1ccccc1)CCC3	Pf growth 96h inconclusive
CCc1cc(Cn2nc(-c3ccccc3)cc2C(=O)NCc2cccs2)on1	Pf growth 96h 5.9µM, Pf growth 48h 15µM (no result: Shiga toxin inh, NS1 function inh, Cycloheximide cs)
Cc1cc(NC(=O)Cn2nnc3sc4c(c3c2=O)CCC(C(C)(C)C)C4)no1 (centres undefined)	Pf growth 48h 10.4µM
CCc1ccc(Nc2nnc(SCC(=O)N(C)CC(=O)Nc3ccccc3CC)s2)cc1	Cycloheximide cs 28
NS(=O)(=O)c1ccc(CCNC(=O)COC(=O)C2CCC2)cc1	Pf growth 96h inconclusive
CCN(C(=O)CSc1nnc(Nc2ccccc2C)s1)C1CCS(=O)(=O)C1 (centres undefined)	Pf growth 96h inconclusive, Pf growth 48h inconclusive
